# From article PMC7862700, “An all-to-all approach to the identification of sequence-specific readers for epigenetic DNA modifications on cytosine”
# How the values were obtained:
# Assay in all cases: DAPPL (digital affinity profiling via proximity ligation, sequencing); 10 mM Tris-HCl pH 7.5, 50 mM NaCl, 1 mM DTT, 4% glycerol, room temperature, 30 min; GST-TFs on glutathione beads, 16-mer random dsDNA library, 0.1% formaldehyde crosslink after washing; high values mean tight binding
# FLI1 = biological target: T1, FLI1 (Homo sapiens, UniProt Q01543 1-452); conditions: protein: recombinant; tags: N-terminal GST; dsDNA, one strand shown
# T1 sequence: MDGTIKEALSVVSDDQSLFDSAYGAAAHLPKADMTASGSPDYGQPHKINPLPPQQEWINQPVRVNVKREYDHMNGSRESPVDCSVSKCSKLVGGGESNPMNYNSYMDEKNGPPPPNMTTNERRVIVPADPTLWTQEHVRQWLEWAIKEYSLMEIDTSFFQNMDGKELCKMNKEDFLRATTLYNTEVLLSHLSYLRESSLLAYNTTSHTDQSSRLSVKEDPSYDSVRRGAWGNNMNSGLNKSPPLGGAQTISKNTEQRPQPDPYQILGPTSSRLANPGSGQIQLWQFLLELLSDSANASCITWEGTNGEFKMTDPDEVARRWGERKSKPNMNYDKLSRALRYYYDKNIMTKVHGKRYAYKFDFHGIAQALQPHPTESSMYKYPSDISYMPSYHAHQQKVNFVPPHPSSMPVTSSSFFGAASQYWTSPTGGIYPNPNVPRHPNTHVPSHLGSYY
# Outline: (§1)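 Binding signal is given per hexamer as its read frequency for a factor divided by its frequency in the tag-only sample. GST-fused human transcription factors were expressed in yeast, captured on glutathione beads, barcoded with DNA and pooled with that sample, then incubated with 200 nmole of a 16-mer random double-stranded DNA library in Tris/NaCl/DTT/glycerol buffer for 30 min at room temperature. The pools were then washed, crosslinked, proximity-ligated, amplified by PCR and sequenced on an Illumina NextSeq500.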
# ELK1 = biological target: T2, ELK1 (Homo sapiens, UniProt P19419 1-428); conditions: protein: recombinant; tags: N-terminal GST; dsDNA, one strand shown
# T2 sequence: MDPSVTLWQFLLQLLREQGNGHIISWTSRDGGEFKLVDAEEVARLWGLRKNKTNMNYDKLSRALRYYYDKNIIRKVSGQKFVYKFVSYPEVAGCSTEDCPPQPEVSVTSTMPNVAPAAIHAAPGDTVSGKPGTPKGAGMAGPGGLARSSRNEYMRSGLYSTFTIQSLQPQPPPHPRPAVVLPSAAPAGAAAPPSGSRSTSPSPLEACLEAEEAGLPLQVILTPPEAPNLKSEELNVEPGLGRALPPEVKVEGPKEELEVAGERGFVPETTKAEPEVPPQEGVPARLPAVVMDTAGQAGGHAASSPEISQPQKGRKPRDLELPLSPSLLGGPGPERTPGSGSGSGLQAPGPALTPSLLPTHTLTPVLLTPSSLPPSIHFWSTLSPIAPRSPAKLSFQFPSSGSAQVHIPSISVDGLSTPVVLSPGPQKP
# Outline: as §1
# GABPA = biological target: T3, GABPA (Homo sapiens, UniProt Q06546 1-454); conditions: protein: recombinant; tags: N-terminal GST; dsDNA, one strand shown
# T3 sequence: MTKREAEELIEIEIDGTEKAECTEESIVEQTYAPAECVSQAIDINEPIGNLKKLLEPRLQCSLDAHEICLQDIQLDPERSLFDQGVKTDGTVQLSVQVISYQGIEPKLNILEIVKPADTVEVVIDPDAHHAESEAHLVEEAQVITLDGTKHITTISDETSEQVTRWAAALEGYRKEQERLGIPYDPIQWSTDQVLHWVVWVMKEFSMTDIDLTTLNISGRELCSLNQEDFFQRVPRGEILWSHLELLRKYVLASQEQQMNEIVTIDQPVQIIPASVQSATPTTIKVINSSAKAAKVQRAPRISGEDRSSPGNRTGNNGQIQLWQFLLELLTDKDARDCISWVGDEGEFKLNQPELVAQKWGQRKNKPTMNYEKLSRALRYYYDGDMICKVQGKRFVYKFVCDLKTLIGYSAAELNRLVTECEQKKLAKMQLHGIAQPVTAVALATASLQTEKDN
# Outline: as §1
# ERG = biological target: T4, ERG (Homo sapiens, UniProt P11308 1-479); conditions: protein: recombinant; tags: N-terminal GST; dsDNA, one strand shown
# T4 sequence: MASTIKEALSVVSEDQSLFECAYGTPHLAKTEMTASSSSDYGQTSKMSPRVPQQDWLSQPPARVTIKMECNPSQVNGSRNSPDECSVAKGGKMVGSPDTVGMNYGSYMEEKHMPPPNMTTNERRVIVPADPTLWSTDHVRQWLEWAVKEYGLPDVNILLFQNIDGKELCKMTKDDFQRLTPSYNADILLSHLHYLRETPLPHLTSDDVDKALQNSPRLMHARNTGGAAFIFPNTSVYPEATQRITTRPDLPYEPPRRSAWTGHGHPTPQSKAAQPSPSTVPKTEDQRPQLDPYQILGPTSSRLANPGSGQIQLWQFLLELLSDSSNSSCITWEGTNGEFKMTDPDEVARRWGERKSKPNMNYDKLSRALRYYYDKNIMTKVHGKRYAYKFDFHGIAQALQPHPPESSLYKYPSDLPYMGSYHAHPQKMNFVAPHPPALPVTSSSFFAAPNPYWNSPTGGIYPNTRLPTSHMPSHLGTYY
# Outline: as §1
# ELF1 = ELF1 (Homo sapiens, UniProt P32519 1-619); conditions: protein: recombinant; tags: N-terminal GST; dsDNA, one strand shown
# Chain of ELF1 (P32519 whole entry): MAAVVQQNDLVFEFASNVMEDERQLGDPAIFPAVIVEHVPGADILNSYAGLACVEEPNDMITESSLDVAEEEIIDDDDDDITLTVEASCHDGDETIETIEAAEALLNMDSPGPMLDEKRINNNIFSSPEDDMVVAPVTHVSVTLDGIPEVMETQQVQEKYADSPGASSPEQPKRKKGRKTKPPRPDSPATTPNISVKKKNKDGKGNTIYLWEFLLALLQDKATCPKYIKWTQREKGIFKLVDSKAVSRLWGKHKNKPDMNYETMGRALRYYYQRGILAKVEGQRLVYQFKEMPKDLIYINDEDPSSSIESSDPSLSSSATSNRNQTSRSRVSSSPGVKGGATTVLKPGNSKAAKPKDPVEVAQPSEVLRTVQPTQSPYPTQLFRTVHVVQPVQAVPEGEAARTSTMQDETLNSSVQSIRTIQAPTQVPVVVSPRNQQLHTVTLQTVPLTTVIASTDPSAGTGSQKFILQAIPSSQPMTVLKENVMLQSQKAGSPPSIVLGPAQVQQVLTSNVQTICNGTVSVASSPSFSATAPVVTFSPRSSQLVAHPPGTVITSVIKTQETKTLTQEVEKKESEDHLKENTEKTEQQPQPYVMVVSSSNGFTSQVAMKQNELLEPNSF
# Outline: as §1
# EHF = biological target: T5, EHF (Homo sapiens, UniProt Q9NZC4 1-300); conditions: protein: recombinant; tags: N-terminal GST; dsDNA, one strand shown
# T5 sequence: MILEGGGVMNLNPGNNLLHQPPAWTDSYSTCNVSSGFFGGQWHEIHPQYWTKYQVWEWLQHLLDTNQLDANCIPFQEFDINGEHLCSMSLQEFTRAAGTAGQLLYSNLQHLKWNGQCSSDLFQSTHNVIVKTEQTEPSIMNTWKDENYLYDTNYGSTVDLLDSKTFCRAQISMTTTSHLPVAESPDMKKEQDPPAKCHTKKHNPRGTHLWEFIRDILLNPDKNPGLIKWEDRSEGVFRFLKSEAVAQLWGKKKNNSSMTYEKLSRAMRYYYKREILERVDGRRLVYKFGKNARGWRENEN
# Outline: as §1
# SPI1 = SPI1 (Homo sapiens, UniProt P17947 1-270); conditions: protein: recombinant; tags: N-terminal GST; dsDNA, one strand shown
# Outline: as §1
# SPIB = SPIB (Homo sapiens, UniProt Q01892 1-262); conditions: protein: recombinant; tags: N-terminal GST; dsDNA, one strand shown
# Chain of SPIB (Q01892 whole entry): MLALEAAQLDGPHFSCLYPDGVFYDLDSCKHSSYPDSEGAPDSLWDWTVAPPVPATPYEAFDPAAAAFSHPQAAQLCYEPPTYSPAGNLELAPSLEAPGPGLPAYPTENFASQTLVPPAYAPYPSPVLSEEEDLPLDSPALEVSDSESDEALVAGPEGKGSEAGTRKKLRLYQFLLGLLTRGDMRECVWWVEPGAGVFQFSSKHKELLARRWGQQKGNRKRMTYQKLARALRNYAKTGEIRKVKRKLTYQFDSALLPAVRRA
# Outline: as §1
# ELK3 = biological target: T6, ELK3 (Homo sapiens, UniProt P41970 1-407); conditions: protein: recombinant; tags: N-terminal GST; dsDNA, one strand shown
# T6 sequence: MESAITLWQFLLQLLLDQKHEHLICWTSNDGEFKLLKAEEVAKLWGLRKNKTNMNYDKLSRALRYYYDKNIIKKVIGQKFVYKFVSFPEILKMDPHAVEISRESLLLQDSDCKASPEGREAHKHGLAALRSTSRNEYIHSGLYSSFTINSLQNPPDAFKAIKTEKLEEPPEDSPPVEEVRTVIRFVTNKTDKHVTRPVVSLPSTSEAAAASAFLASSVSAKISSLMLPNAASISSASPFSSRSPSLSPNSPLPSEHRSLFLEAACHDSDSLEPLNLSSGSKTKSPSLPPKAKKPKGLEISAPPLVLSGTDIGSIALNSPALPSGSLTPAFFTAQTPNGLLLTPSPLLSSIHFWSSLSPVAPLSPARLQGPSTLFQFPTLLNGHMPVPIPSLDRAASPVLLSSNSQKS
# Outline: as §1
# FEV = biological target: T7, FEV (Homo sapiens, UniProt Q99581 1-238); conditions: protein: recombinant; tags: N-terminal GST; dsDNA, one strand shown
# T7 sequence: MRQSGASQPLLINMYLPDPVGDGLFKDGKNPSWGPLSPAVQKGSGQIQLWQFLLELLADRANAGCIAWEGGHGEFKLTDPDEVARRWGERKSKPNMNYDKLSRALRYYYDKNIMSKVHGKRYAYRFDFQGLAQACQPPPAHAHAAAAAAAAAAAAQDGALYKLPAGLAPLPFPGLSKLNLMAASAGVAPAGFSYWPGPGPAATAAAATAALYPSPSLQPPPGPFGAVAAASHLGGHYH
# Outline: as §1
# ETV5 = ETV5 (Homo sapiens, UniProt P41161 1-510); conditions: protein: recombinant; tags: N-terminal GST; dsDNA, one strand shown
# Chain of ETV5 (P41161 whole entry): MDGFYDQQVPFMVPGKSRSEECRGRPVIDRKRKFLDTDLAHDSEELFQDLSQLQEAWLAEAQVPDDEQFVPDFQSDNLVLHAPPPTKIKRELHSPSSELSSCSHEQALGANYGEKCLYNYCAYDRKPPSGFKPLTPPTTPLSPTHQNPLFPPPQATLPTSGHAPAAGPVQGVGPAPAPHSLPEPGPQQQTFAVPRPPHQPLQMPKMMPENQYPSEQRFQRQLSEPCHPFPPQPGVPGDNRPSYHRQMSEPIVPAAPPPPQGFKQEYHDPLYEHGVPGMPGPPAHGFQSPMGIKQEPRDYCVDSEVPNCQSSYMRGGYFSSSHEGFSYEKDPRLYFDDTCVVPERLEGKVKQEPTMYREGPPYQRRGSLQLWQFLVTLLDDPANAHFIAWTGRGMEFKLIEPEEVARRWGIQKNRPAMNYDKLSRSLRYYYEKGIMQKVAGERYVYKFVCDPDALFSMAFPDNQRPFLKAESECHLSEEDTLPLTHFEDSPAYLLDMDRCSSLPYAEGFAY
# Outline: as §1
# HSF1 = HSF1 (Homo sapiens, UniProt Q00613 1-529); conditions: protein: recombinant; tags: N-terminal GST; chain copies: 3; dsDNA, one strand shown
# Chain of HSF1 (Q00613 whole entry): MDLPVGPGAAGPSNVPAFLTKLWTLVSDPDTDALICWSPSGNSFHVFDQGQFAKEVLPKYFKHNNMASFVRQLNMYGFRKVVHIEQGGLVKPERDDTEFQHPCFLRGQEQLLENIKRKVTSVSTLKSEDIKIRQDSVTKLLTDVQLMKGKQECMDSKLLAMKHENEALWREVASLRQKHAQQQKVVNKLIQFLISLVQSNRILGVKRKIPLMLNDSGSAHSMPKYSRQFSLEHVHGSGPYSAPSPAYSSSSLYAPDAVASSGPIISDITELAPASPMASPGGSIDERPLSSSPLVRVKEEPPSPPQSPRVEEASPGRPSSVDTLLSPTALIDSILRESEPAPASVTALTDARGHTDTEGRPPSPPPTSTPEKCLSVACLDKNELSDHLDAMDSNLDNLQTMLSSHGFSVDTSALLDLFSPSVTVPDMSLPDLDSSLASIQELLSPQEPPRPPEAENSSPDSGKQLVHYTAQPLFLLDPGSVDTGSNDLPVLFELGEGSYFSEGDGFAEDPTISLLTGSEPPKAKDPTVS
# Outline: as §1
# SPIC = biological target: T8, SPIC (Homo sapiens, UniProt Q8N5J4 1-248); conditions: protein: recombinant; tags: N-terminal GST; dsDNA, one strand shown
# T8 sequence: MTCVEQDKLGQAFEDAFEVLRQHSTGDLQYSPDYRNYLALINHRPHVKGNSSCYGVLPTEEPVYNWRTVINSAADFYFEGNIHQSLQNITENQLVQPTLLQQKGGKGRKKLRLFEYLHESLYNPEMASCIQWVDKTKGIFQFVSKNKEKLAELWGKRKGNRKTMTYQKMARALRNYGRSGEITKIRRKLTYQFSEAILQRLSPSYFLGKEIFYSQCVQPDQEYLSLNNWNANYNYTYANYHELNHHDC
# Outline: as §1
# ELF4 = ELF4 (Homo sapiens, UniProt Q99607 1-663); conditions: protein: recombinant; tags: N-terminal GST; dsDNA, one strand shown
# Chain of ELF4 (Q99607 whole entry): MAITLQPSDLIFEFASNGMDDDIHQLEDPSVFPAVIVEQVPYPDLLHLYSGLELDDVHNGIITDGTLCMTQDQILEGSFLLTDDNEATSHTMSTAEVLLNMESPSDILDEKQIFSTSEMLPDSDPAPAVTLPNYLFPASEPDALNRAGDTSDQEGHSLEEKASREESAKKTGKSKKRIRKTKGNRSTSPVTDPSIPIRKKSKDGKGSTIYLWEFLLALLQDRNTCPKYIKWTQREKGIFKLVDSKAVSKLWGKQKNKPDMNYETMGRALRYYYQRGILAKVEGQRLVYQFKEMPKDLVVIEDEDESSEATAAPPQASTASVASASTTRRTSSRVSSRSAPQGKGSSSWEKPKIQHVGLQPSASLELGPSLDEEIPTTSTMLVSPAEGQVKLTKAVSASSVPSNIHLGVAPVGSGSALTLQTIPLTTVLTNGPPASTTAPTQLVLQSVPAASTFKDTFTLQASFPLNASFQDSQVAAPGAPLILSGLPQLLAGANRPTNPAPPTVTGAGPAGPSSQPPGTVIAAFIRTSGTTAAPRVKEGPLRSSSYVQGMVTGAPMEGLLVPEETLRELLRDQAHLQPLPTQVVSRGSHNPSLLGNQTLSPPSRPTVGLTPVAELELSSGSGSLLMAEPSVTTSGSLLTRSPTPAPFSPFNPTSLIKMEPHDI
# Outline: as §1
# ELK4 = biological target: T9, ELK4 (Homo sapiens, UniProt P28324-2 1-405); conditions: protein: recombinant; tags: N-terminal GST; dsDNA, one strand shown
# T9 sequence: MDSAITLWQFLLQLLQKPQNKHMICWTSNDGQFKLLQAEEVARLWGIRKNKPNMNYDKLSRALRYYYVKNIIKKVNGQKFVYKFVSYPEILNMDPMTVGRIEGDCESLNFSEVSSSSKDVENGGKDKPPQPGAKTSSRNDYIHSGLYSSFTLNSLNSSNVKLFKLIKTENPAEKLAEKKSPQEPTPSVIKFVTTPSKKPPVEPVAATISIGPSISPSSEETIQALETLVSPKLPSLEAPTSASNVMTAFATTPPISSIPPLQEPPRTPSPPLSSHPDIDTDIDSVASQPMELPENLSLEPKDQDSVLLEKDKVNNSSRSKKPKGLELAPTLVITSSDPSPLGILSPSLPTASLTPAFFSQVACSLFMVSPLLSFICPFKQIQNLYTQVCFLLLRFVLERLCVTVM
# Outline: as §1
# ETV2 = biological target: T10, ETV2 (Homo sapiens, UniProt O00321 1-342); conditions: protein: recombinant; tags: N-terminal GST; dsDNA, one strand shown
# T10 sequence: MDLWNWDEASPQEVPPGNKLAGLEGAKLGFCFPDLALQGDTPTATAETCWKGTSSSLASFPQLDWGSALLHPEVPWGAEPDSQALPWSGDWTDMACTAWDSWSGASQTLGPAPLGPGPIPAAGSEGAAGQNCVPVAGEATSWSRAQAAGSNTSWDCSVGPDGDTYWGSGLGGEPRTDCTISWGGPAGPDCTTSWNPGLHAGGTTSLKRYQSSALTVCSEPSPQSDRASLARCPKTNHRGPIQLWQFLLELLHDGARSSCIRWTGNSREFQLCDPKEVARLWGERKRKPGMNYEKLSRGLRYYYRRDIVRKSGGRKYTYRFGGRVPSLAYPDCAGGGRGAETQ
# Outline: as §1
# ELF3 = biological target: T11, ELF3 (Homo sapiens, UniProt P78545 1-371); conditions: protein: recombinant; tags: N-terminal GST; dsDNA, one strand shown
# T11 sequence: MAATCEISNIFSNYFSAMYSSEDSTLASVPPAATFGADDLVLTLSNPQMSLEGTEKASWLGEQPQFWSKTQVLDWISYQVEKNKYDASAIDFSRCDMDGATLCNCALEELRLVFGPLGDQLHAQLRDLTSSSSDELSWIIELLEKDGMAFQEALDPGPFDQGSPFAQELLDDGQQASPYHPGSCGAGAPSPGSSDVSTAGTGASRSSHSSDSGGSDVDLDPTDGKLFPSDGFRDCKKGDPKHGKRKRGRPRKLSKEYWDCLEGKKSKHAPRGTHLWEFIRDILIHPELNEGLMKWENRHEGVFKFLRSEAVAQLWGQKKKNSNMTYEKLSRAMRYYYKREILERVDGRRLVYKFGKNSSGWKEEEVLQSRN
# Outline: as §1
# CRX = CRX (Homo sapiens, UniProt O43186 1-299); conditions: protein: recombinant; tags: N-terminal GST; dsDNA, one strand shown
# Chain of CRX (O43186 whole entry): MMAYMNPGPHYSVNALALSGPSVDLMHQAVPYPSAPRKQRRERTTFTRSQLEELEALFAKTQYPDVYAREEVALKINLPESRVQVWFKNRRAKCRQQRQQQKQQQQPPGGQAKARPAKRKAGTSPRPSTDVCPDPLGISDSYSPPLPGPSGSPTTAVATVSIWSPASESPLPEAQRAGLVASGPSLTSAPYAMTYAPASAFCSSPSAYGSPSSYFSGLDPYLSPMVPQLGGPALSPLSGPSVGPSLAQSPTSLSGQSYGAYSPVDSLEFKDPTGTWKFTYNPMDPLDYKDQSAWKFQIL
# Outline: as §1
# ETV1 = ETV1 (Homo sapiens, UniProt P50549 1-477); conditions: protein: recombinant; tags: N-terminal GST; dsDNA, one strand shown
# Chain of ETV1 (P50549 whole entry): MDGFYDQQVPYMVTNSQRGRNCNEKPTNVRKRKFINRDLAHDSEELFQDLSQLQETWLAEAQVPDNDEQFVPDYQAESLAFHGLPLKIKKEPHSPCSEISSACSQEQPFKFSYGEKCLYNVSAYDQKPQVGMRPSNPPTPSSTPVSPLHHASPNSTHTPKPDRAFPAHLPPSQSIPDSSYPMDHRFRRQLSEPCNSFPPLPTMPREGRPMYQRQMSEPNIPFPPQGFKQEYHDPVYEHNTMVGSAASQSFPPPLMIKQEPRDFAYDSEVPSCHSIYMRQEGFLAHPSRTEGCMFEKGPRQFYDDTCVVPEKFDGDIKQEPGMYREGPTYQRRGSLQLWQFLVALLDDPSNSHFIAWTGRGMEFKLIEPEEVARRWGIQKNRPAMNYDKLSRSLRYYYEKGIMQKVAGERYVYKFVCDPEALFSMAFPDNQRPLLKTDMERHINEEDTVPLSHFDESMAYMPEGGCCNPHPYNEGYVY
# Outline: as §1
sequence,measurement,setting,value
TCACTG,binding signal,FLI1,"1.21 fold enrichment (6-mer frequency, TF over GST control)"
same,binding signal,ELK1,"1.16 fold enrichment (6-mer frequency, TF over GST control)"
same,binding signal,GABPA,"1.22 fold enrichment (6-mer frequency, TF over GST control)"
same,binding signal,ERG,"1.27 fold enrichment (6-mer frequency, TF over GST control)"
same,binding signal,ELF1,"1.26 fold enrichment (6-mer frequency, TF over GST control)"
same,binding signal,EHF,"1.18 fold enrichment (6-mer frequency, TF over GST control)"
same,binding signal,SPI1,"1.15 fold enrichment (6-mer frequency, TF over GST control)"
same,binding signal,SPIB,"1.3 fold enrichment (6-mer frequency, TF over GST control)"
same,binding signal,ELK3,"1.2 fold enrichment (6-mer frequency, TF over GST control)"
same,binding signal,FEV,"1.22 fold enrichment (6-mer frequency, TF over GST control)"
same,binding signal,ETV5,"1.15 fold enrichment (6-mer frequency, TF over GST control)"
same,binding signal,HSF1,"1.15 fold enrichment (6-mer frequency, TF over GST control)"
same,binding signal,SPIC,"1.24 fold enrichment (6-mer frequency, TF over GST control)"
same,binding signal,ELF4,"1.17 fold enrichment (6-mer frequency, TF over GST control)"
same,binding signal,ELK4,"1.14 fold enrichment (6-mer frequency, TF over GST control)"
same,binding signal,ETV2,"1.15 fold enrichment (6-mer frequency, TF over GST control)"
same,binding signal,ELF3,"1.48 fold enrichment (6-mer frequency, TF over GST control)"
same,binding signal,CRX,"1.09 fold enrichment (6-mer frequency, TF over GST control)"
same,binding signal,ETV1,"1.21 fold enrichment (6-mer frequency, TF over GST control)"
